Common to all, as to assay: DAPPL (digital affinity profiling via proximity ligation, sequencing); 10 mM Tris-HCl pH 7.5, 50 mM NaCl, 1 mM DTT, 4% glycerol, room temperature, 30 min; GST-TFs on glutathione beads, 16-mer random dsDNA library, 0.1% formaldehyde crosslink after washing; high values mean tight binding
One assay addresses T1, FLI1 (Homo sapiens, UniProt Q01543 1-452).
T1 sequence: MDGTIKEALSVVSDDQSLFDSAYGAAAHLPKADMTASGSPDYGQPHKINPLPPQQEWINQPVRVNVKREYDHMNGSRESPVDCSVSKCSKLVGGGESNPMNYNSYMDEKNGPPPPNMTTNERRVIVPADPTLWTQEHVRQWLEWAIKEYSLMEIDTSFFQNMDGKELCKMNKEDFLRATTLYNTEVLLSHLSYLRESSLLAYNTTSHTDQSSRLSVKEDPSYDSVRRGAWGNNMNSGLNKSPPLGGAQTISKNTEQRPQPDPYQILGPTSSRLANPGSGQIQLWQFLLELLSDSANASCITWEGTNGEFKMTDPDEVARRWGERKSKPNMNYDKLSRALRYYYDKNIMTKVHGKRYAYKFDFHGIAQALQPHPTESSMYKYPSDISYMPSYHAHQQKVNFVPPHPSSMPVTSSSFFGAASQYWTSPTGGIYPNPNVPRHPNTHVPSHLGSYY
The conditions noted are these: protein: recombinant; tags: N-terminal GST; dsDNA, one strand shown. The method in brief: (§1)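 Binding signal is each hexamer's read frequency for a factor divided by its frequency in the tag-only sample. The factors were GST-fused human transcription factors from yeast, captured on glutathione beads, DNA-barcoded and pooled with that sample. Pools were incubated with 200 nmole of a random double-stranded 16-mer DNA library in Tris/NaCl/DTT/glycerol buffer at room temperature for 30 min, then washed, crosslinked with 0.1% formaldehyde, proximity-ligated with BsaI/T4 ligase (1 h, 37 °C), PCR-amplified and sequenced on an Illumina NextSeq500.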

The target in another assay is T2, ELK1 (Homo sapiens, UniProt P19419 1-428).
T2 sequence: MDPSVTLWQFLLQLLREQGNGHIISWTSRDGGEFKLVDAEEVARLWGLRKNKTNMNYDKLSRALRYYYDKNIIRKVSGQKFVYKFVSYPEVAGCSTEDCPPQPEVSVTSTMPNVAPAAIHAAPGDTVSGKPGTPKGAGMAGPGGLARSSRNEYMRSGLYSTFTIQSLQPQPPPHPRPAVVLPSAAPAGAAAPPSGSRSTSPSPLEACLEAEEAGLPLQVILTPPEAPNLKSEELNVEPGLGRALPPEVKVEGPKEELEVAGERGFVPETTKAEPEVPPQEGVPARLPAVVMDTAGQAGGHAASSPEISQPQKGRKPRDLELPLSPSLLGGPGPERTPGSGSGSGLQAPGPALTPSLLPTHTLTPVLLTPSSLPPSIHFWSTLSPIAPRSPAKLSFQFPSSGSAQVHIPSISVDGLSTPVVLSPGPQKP
The settings on record: protein: recombinant; tags: N-terminal GST; dsDNA, one strand shown. The method in brief:
as §1

For another assay, the target named is T3, GABPA (Homo sapiens, UniProt Q06546 1-454).
T3 sequence: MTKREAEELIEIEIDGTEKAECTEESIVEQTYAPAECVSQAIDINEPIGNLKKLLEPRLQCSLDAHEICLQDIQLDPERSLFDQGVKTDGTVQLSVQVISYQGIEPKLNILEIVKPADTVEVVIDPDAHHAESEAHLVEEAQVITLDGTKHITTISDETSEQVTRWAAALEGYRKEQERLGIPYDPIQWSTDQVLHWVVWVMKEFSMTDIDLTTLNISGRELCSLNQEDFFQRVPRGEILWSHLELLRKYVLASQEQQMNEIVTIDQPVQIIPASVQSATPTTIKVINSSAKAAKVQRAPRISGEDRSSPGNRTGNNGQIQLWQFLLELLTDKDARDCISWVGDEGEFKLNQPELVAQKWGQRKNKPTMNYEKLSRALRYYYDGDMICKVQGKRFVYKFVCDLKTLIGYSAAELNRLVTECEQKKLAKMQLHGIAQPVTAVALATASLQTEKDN
The conditions noted are these: protein: recombinant; tags: N-terminal GST; dsDNA, one strand shown. The method in brief: as §1

The target in another assay is T4, ERG (Homo sapiens, UniProt P11308 1-479).
T4 sequence: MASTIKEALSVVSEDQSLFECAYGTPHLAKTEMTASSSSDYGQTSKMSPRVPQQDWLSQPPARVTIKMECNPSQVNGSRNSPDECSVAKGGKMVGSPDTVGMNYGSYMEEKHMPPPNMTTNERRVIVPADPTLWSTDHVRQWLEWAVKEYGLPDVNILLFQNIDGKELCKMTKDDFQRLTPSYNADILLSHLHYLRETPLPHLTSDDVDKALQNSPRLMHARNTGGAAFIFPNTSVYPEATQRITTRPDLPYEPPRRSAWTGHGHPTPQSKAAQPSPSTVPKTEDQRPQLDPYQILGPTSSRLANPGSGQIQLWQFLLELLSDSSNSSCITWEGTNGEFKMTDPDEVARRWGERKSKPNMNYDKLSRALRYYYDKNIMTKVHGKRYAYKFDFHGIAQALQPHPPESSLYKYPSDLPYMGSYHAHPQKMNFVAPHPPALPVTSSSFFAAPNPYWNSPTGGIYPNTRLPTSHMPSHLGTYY
The settings on record: protein: recombinant; tags: N-terminal GST; dsDNA, one strand shown. The method in brief:
as §1

Another assay addresses ELF1 (Homo sapiens, UniProt P32519 1-619). The conditions noted are these: protein: recombinant; tags: N-terminal GST; dsDNA, one strand shown. A digest of the protocol:
as §1

In the next assay the target is T5, EHF (Homo sapiens, UniProt Q9NZC4 1-300).
T5 sequence: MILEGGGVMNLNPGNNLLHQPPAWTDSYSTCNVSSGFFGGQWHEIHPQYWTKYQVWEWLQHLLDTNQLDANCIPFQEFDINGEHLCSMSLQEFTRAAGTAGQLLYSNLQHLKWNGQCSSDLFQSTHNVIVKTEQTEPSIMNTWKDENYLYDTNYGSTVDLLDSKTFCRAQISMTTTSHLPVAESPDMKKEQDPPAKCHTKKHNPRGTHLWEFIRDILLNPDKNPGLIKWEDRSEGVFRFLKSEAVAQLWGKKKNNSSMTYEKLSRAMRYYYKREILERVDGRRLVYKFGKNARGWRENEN
The settings on record: protein: recombinant; tags: N-terminal GST; dsDNA, one strand shown. The method in brief: as §1

Another assay deals with SPI1 (Homo sapiens, UniProt P17947 1-270). The conditions noted are these: protein: recombinant; tags: N-terminal GST; dsDNA, one strand shown. The method in brief: as §1
The target of the next assay is SPIB (Homo sapiens, UniProt Q01892 1-262). The conditions noted are these: protein: recombinant; tags: N-terminal GST; dsDNA, one strand shown. A digest of the protocol: as §1
SPIB, sequence (Q01892 whole entry): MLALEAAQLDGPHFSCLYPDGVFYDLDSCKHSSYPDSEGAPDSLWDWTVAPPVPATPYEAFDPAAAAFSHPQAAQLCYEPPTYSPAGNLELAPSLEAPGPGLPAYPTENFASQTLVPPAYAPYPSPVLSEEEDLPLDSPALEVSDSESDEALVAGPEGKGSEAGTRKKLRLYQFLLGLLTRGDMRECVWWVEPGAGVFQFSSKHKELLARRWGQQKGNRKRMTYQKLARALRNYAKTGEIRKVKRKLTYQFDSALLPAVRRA
The next assay concerns the target T6, ELK3 (Homo sapiens, UniProt P41970 1-407).
T6 sequence: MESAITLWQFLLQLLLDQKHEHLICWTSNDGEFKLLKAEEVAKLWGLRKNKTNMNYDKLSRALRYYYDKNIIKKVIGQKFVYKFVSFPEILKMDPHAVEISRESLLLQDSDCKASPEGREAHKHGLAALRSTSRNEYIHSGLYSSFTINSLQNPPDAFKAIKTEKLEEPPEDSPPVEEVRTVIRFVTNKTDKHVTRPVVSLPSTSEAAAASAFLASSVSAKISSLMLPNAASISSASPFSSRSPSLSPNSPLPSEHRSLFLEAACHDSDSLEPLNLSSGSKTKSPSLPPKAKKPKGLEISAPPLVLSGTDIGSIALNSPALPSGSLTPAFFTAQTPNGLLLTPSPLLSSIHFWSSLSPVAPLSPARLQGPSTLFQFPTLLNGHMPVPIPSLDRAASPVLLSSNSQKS
The settings on record: protein: recombinant; tags: N-terminal GST; dsDNA, one strand shown. The method in brief: as §1

For another assay, the target named is T7, FEV (Homo sapiens, UniProt Q99581 1-238).
T7 sequence: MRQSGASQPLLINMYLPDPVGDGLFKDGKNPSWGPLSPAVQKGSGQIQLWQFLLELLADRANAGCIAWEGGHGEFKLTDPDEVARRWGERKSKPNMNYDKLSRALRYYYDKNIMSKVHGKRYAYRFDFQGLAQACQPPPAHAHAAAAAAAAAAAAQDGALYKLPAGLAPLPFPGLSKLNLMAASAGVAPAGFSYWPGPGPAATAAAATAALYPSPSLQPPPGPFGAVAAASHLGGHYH
The settings on record: protein: recombinant; tags: N-terminal GST; dsDNA, one strand shown. The method in brief: as §1

In the next assay the target is ETV5 (Homo sapiens, UniProt P41161 1-510). The conditions noted are these: protein: recombinant; tags: N-terminal GST; dsDNA, one strand shown. The method in brief:
as §1

For a further assay, the target named is HSF1 (Homo sapiens, UniProt Q00613 1-529). The settings on record: protein: recombinant; tags: N-terminal GST; chain copies: 3; dsDNA, one strand shown. A digest of the protocol: as §1
HSF1, sequence (Q00613 whole entry): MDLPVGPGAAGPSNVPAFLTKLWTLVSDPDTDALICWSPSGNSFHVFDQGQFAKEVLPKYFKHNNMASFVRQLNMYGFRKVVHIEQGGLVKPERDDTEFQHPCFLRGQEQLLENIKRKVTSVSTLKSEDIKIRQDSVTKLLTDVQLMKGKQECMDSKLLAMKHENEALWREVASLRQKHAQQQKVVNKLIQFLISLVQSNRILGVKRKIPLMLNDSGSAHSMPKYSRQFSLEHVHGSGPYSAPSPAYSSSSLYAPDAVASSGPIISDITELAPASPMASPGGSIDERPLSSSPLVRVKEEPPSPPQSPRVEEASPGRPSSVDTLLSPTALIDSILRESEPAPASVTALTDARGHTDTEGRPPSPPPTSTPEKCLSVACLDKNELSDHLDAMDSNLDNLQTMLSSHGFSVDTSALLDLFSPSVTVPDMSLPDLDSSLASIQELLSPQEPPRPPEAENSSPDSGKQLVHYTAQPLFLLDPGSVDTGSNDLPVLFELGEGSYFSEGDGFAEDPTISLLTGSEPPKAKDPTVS
The next assay has as its target T8, SPIC (Homo sapiens, UniProt Q8N5J4 1-248).
T8 sequence: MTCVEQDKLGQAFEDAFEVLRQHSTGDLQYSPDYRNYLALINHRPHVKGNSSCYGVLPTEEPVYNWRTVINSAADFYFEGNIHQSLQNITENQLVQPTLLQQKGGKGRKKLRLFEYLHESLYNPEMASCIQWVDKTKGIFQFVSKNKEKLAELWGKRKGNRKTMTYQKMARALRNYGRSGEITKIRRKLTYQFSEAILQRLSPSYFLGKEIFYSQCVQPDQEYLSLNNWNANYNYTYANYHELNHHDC
The settings on record: protein: recombinant; tags: N-terminal GST; dsDNA, one strand shown. The method in brief:
as §1

Another assay concerns the target ELF4 (Homo sapiens, UniProt Q99607 1-663). The conditions noted are these: protein: recombinant; tags: N-terminal GST; dsDNA, one strand shown. A digest of the protocol:
as §1

A further assay addresses T9, ELK4 (Homo sapiens, UniProt P28324-2 1-405).
T9 sequence: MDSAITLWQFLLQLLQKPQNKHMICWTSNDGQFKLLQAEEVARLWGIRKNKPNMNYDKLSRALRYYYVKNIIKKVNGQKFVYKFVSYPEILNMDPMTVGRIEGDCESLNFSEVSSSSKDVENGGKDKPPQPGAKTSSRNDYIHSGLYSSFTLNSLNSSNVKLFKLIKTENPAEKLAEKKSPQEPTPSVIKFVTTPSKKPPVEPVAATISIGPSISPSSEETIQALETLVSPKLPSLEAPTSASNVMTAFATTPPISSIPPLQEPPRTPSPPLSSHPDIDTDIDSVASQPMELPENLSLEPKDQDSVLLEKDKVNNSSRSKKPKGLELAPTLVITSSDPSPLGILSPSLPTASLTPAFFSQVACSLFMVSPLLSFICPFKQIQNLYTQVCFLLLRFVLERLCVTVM
The conditions noted are these: protein: recombinant; tags: N-terminal GST; dsDNA, one strand shown. The method in brief:
as §1

The target in the next assay is T10, ETV2 (Homo sapiens, UniProt O00321 1-342).
T10 sequence: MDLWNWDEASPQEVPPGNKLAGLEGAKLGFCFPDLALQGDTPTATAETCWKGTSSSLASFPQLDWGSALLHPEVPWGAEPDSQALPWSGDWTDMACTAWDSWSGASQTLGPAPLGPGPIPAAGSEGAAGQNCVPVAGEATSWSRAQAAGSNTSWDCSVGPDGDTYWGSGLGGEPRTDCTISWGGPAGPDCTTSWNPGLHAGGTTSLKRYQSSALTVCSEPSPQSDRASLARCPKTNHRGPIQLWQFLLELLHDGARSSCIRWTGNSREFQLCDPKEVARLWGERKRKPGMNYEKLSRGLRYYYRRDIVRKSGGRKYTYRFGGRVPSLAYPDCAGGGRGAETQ
The conditions noted are these: protein: recombinant; tags: N-terminal GST; dsDNA, one strand shown. The method in brief:
as §1

Another assay deals with T11, ELF3 (Homo sapiens, UniProt P78545 1-371).
T11 sequence: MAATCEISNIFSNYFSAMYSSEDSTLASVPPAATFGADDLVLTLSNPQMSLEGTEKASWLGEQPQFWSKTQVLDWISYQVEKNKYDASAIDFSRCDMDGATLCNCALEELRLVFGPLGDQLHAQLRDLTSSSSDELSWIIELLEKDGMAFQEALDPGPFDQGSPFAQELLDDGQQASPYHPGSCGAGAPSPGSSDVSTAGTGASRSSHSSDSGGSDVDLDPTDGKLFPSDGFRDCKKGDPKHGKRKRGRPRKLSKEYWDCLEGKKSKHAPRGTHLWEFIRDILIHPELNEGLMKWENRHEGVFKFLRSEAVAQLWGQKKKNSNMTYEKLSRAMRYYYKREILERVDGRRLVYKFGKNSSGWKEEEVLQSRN
The conditions noted are these: protein: recombinant; tags: N-terminal GST; dsDNA, one strand shown. A digest of the protocol:
as §1

The target in another assay is CRX (Homo sapiens, UniProt O43186 1-299). The settings on record: protein: recombinant; tags: N-terminal GST; dsDNA, one strand shown. A digest of the protocol:
as §1

The next assay has as its target ETV1 (Homo sapiens, UniProt P50549 1-477). The settings on record: protein: recombinant; tags: N-terminal GST; dsDNA, one strand shown. The method in brief: as §1

CRX, sequence (O43186 whole entry): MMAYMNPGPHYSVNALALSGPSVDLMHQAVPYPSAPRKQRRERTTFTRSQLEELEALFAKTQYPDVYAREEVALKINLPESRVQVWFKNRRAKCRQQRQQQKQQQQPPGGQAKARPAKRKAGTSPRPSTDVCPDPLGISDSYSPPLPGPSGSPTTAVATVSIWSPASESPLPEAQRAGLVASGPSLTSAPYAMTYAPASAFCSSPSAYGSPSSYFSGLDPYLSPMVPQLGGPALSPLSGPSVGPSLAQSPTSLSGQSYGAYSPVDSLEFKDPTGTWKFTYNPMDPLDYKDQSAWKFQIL
ELF4, sequence (Q99607 whole entry): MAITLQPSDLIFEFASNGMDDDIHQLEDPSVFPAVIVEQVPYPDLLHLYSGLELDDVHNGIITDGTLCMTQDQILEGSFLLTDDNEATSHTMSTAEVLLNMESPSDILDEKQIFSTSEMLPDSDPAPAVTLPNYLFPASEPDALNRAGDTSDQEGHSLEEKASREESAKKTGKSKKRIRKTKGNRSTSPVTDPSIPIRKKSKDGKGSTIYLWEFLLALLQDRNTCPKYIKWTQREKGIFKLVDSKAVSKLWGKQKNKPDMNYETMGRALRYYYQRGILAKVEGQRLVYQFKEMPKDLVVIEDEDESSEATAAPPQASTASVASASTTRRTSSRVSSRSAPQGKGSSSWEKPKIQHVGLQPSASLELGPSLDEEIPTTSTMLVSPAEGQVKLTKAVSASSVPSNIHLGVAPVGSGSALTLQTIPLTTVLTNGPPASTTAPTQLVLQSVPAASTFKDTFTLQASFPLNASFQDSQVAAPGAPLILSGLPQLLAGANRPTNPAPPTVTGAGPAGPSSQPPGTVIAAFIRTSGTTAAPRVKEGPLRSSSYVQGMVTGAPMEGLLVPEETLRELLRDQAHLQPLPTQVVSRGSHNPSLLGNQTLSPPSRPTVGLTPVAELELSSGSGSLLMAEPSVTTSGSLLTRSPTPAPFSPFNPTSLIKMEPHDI
ELF1, sequence (P32519 whole entry): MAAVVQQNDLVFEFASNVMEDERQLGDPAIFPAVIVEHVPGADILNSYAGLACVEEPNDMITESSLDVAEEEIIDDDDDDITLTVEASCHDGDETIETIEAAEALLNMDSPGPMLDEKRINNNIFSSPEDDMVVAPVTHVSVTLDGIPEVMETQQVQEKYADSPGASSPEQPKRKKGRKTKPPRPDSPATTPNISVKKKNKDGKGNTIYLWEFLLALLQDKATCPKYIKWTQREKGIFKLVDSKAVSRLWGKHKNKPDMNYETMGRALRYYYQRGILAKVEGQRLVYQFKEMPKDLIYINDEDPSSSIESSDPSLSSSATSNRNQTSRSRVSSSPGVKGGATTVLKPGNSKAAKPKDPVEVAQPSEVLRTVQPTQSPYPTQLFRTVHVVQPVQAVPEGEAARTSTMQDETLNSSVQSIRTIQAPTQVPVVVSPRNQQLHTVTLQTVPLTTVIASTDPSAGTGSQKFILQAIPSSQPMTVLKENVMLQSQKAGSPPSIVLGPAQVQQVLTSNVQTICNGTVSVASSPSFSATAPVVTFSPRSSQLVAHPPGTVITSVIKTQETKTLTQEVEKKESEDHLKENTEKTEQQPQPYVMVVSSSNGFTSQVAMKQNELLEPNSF
ETV1, sequence (P50549 whole entry): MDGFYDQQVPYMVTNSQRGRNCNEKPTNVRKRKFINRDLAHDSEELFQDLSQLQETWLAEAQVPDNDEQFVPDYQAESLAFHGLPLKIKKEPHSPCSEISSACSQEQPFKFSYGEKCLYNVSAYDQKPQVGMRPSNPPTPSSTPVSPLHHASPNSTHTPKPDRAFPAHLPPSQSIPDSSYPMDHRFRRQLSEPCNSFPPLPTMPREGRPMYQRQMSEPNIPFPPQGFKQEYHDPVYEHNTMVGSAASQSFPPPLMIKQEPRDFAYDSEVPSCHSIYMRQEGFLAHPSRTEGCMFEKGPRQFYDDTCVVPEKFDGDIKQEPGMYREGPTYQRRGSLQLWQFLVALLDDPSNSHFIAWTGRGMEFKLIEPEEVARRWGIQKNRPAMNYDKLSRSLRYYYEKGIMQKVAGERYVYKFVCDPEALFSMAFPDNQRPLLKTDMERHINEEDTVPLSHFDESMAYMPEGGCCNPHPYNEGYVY
ETV5, sequence (P41161 whole entry): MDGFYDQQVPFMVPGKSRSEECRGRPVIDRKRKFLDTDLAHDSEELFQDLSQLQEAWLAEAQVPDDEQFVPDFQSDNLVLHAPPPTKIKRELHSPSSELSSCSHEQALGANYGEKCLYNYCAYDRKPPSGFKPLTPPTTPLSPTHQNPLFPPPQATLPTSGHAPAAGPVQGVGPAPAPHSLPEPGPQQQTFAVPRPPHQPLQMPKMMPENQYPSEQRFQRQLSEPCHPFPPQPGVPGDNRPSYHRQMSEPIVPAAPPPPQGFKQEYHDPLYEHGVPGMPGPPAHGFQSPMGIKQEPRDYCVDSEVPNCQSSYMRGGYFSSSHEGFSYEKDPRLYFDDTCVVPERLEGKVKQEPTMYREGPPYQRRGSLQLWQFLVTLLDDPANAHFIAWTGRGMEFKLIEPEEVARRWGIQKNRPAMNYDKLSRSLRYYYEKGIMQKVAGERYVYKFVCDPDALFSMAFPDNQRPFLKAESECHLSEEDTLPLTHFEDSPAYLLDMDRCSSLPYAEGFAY

ATATGG: the binding signal is 1.13 fold enrichment (6-mer frequency, TF over GST control) in the assay with FLI1; 1.31 fold enrichment (6-mer frequency, TF over GST control) in the assay with ELK1; 1.28 fold enrichment (6-mer frequency, TF over GST control) with GABPA; 1.36 fold enrichment (6-mer frequency, TF over GST control) with ERG; 1.26 fold enrichment (6-mer frequency, TF over GST control) with ELF1; 1.27 fold enrichment (6-mer frequency, TF over GST control) with EHF. The binding signal with SPI1 is 1.17 fold enrichment (6-mer frequency, TF over GST control); with SPIB it was 1.24 fold enrichment (6-mer frequency, TF over GST control); with ELK3, 1.25 fold enrichment (6-mer frequency, TF over GST control); with FEV, 1.25 fold enrichment (6-mer frequency, TF over GST control); in the assay with ETV5, 1.3 fold enrichment (6-mer frequency, TF over GST control); in the assay with HSF1, 1.17 fold enrichment (6-mer frequency, TF over GST control). Moreover, the binding signal was 1.41 fold enrichment (6-mer frequency, TF over GST control) with SPIC; 1.35 fold enrichment (6-mer frequency, TF over GST control) in the assay with ELF4; 1.36 fold enrichment (6-mer frequency, TF over GST control) in the assay with ELK4; 1.13 fold enrichment (6-mer frequency, TF over GST control) with ETV2; 1.36 fold enrichment (6-mer frequency, TF over GST control) with ELF3; 1.19 fold enrichment (6-mer frequency, TF over GST control) with CRX. The binding signal with ETV1 was 1.17 fold enrichment (6-mer frequency, TF over GST control).
